Tau filament bind: binders of human tau filaments. P10636. recombinant tau filaments, thioflavin S fluorescence, 15 h; filaments grown with octadecylsulfate alongside compound. Potency, µM (series often up to 57.1 µM). 71,000 tested, 2% active. AID 596;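 also: actives lower thioflavin S fluorescence by blocking filaments or displacing dye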
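Tau 2 uM in ThS buffer dispensed; compound added; 60 uM ODS added (finals 1 uM tau, 30 uM ODS); 15 h 37 C; fluor ex450/em510.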
15-hLO inh: blocks human 15-lipoxygenase activity | P16050 | 74,000 tested, 1.4% active | purified 15hLO-1, xylenol orange hydroperoxide absorbance | Potency, µM (highest dose often 57.1 µM), hits mostly inhibitors; also: nearly all actives have a fitted effect of over 55% in size
Target sequence (P16050 whole entry, looked up): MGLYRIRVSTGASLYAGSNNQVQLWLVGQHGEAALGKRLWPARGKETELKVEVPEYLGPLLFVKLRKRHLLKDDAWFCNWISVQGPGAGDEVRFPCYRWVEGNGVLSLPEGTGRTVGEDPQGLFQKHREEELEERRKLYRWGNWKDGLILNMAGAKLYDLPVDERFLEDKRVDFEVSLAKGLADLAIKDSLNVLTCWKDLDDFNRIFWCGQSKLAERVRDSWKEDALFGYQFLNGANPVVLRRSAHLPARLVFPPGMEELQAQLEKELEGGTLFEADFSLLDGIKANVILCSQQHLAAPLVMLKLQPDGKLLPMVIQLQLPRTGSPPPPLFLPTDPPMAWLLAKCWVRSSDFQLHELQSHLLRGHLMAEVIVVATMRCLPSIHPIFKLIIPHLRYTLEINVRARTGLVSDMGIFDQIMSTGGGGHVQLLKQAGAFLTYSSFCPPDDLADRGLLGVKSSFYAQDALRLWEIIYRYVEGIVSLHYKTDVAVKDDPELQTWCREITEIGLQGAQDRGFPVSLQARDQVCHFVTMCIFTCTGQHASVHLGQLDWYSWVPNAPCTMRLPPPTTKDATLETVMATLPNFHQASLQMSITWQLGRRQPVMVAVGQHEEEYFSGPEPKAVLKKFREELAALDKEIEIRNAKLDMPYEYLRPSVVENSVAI
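Purified human 15hLO-1 (40 nM) in 25 mM Hepes pH 7.5, 0.01% Triton X-100, preincubated 15 min RT with compound, then 50 uM arachidonic acid for 6 min. Hydroperoxide read by ferrous/xylenol orange, 30 min; 573/405 nm absorbance ratio gave progress.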
Ub-GFP proteasome: inhibits proteasome, raising ubiquitin-GFP reporter fluorescence | Ubiquitin-GFP reporter cells, proteasome inhibition, GFP fluorescence; response scale: untreated = 0%, 10 µM MG-132 = 100% | Potency, µM (titrated, usually from 45.9 µM), actives largely listed as activators | 67,000 tested, under 10 active; active = well fitted activation curve with a large enough effect, not every such curve was filed as active; inconclusive = small, poorly fitted or top-dose-only effect, or another doubt; inactive = no such curve, though single readings can be large or run the other way
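GFP accumulation read-out: laser plate cytometry counting ubiquitin(G76V)-GFP-expressing U2OS cells after 4 hr compound exposure at 37 °C. Titrations spanned 46 uM to 2.9 nM; 0% = basal, 100% = 10 uM MG-132; concentration-response curves fitted.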
GFP derepression: epigenetic modulators derepressing GFP locus in mouse cells. mouse C127i GFP locus derepression, cytometry, 30 h. 68,000 tested, 0.09% active. Potency, µM (titrated, usually from 46.1 µM). AID 597
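Murine C127i mammary cells carrying a silenced, stably integrated CMV-driven GFP reporter were treated with compound for 30 hours at 37 C. After PBS washes, GFP-positive cells were counted by laser-scanning microplate cytometry.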
HBB splicing: modulators of hemoglobin beta chain splicing; HBB splicing reporter cell assay, activation; EGFP reporter with mutant IVS2-654 intron; response scale: normalised to 500 nM splice-correcting PNA; Potency, µM (highest dose often 46.1 µM), most hits filed as activators; 65,000 tested, 0.06% active; AID 925
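Compounds were applied for 2 days to HeLa EGFP-654 cells, 500/well in Optimem with 2% FCS. The reporter's EGFP is disrupted by mis-splicing of beta-globin intron IVS2-654. Readout: summed well GFP fluorescence from 488 nm laser scanning; reference was 500 nM antisense […] 654 PNA.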
Pol III holo inh: inhibitors of bacterial DNA polymerase III holoenzyme; reconstituted DNA polymerase III holoenzyme replication, biochemical; Potency, µM (doses to about 57.1 µM); 71,000 tested, 0.25% active
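Reconstituted *E. coli* holoenzyme (0.35 nM Pol III, 1 nM beta, 154 nM SSB, 2 nM primase) was preincubated with compound for 15 min at RT. Synthesis on 1.4 nM ssM13Gori ran 35 min, then was stopped with PicoGreen/EDTA and read as dsDNA fluorescence.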
Hits are given with their value; ! = a repeat was not active; [ ] = remark or other dose. Rows were chosen to be rich in hits. Some 3.2% of all compounds tested hit in one or more screens of this group. Unless noted, calls follow the shape of the dose curve; as a rule, active = well fitted curve in the direction sought with a large enough effect; inconclusive = small, poorly fitted or top-dose-only effect, or another doubt; inactive = no such curve, though single readings can be large; an effect the other way counts as inactive or inconclusive.

Screening Cc1cc(N2CCOCC2)cc(C)[n+]1[O-] returned Tau filament bind inactive, 15-hLO inh inactive, Ub-GFP proteasome inactive, GFP derepression inactive and Pol III holo inh inactive.
`c1ccc(-c2nc3nc4ccccc4nc3n2Cc2ccco2)cc1` gave Tau filament bind 12.6µM, 15-hLO inh inactive, Ub-GFP proteasome inactive, GFP derepression inactive, HBB splicing inactive and Pol III holo inh inactive.
Screening CC(C)(C)[C@@]1(O)CCN2C[C@@H]3c4ccccc4CCc4cccc(c43)[C@@H]2C1 returned Tau filament bind inactive, 15-hLO inh inactive, Ub-GFP proteasome inactive, GFP derepression inactive, HBB splicing inactive and Pol III holo inh inactive.
Screening Cc1cc(C)c(C#N)c(N2CCN(Cc3ccc4c(c3)OCO4)CC2)n1 returned Tau filament bind inactive, 15-hLO inh inactive, Ub-GFP proteasome inactive, GFP derepression inactive, HBB splicing inactive and Pol III holo inh inactive.
COc1ccc(OC)c(N=c2oc3c(OC)cccc3cc2C(=O)NCc2ccco2)c1 was read as Tau filament bind 0.794µM, 15-hLO inh inactive, Ub-GFP proteasome inactive, GFP derepression inactive and Pol III holo inh inactive.
O=C(CSc1ncn(-c2ccccc2)n1)Nc1ccc(Br)cn1 was read as Tau filament bind inactive, 15-hLO inh 20µM, Ub-GFP proteasome inactive, GFP derepression inactive, HBB splicing inactive and Pol III holo inh inactive.
O=c1c(-c2cc(F)cc(F)c2)nc2cnc(N3CCNCC3)nc2n1-c1ccccc1 was read as Tau filament bind 3.98µM, 15-hLO inh inactive, Ub-GFP proteasome inactive, GFP derepression inactive[9.22 µM], HBB splicing inactive and Pol III holo inh inactive.
`O=C(Nc1nc(-c2ccccc2)cs1)c1cccs1` gave Tau filament bind inactive, 15-hLO inh 12.6µM, Ub-GFP proteasome inactive, GFP derepression inactive, HBB splicing inactive[9.22 µM] and Pol III holo inh inactive.
For N#CC1=C(N)Oc2n[nH]c(-c3cccs3)c2C1c1ccco1 (stereo unspecified) the results were Tau filament bind inactive, 15-hLO inh inactive, Ub-GFP proteasome inactive, GFP derepression inactive, HBB splicing inactive and Pol III holo inh inactive.
`CCCCCCCCCCCCCCCCCC(=O)NC[C@@H](COP(=O)([O-])OCC[N+](C)(C)C)OCC` gave Tau filament bind inactive, 15-hLO inh inactive, Ub-GFP proteasome inactive, GFP derepression inactive, HBB splicing inactive and Pol III holo inh inactive.
FC(F)(F)c1cc(CN2CCC3(CCNCC3)CC2)cc(C(F)(F)F)c1 was read as Tau filament bind 12.6µM, 15-hLO inh inactive, Ub-GFP proteasome inactive, GFP derepression inactive[9.22 µM], HBB splicing inactive and Pol III holo inh inactive.
Cc1cc(=O)oc2c(OS(C)(=O)=O)c(OS(C)(=O)=O)ccc12 was read as Tau filament bind inactive[11.4 µM], 15-hLO inh inactive[11.4 µM], Ub-GFP proteasome inactive[9.17 µM], GFP derepression inactive[9.22 µM], HBB splicing inactive[9.22 µM] and Pol III holo inh inactive[11.4 µM].
For Cc1cc(N)n2ncc(-c3ccccc3)c2n1 the results were Tau filament bind inactive, 15-hLO inh inconclusive, Ub-GFP proteasome inactive, GFP derepression inactive and Pol III holo inh inactive.
`Cc1ccc(-c2nnc3sc(-c4ccncc4)nn23)cc1` gave Tau filament bind 25µM, 15-hLO inh inactive, Ub-GFP proteasome inactive, GFP derepression inactive, HBB splicing inactive and Pol III holo inh inactive.
Screening CCn1c(Cc2ccccc2)nnc1SCC(=O)Nc1nc2ccccc2s1 returned Tau filament bind inactive, 15-hLO inh 25.1µM, Ub-GFP proteasome inactive, GFP derepression inactive, HBB splicing inactive and Pol III holo inh inactive.
CN1/C(=C/C(=O)c2nc(S(C)(=O)=O)ncc2Cl)C(C)(C)c2ccccc21 was read as Tau filament bind 10µM, 15-hLO inh inactive, Ub-GFP proteasome inactive, GFP derepression inconclusive, HBB splicing inactive and Pol III holo inh inactive.
`Cc1ccc(NS(=O)(=O)c2ccc(NC(=O)c3ccc(Br)o3)cc2)c(C)c1` gave Tau filament bind inactive, 15-hLO inh 16µM, Ub-GFP proteasome inactive, GFP derepression inactive, HBB splicing inactive and Pol III holo inh inactive.
For CCc1ccc(NC(=O)c2ccc3c(c2)C(=O)N(Cc2ccco2)C3=O)cc1 the results were Tau filament bind 25.1µM, 15-hLO inh inactive, Ub-GFP proteasome inactive, HBB splicing inactive and Pol III holo inh inactive.
CCN1C(=O)/C(=C/N(C)c2ccccc2)OC1=S was read as Tau filament bind inactive, 15-hLO inh 7.94µM, Ub-GFP proteasome inactive, GFP derepression inactive, HBB splicing inactive and Pol III holo inh inactive.
Screening Fc1ccc(-n2c(-c3ccco3)nc3nc4ccccc4nc32)cc1 returned Tau filament bind 12.6µM, 15-hLO inh inactive, Ub-GFP proteasome inactive, GFP derepression inactive, HBB splicing inactive and Pol III holo inh inactive.
Screening C=C(CO)[C@H]1Cc2c(ccc3c(=O)c4c(oc23)COc2cc(OC)c(OC)cc2-4)O1 returned Tau filament bind 31.6µM, Ub-GFP proteasome inactive, GFP derepression inactive[9.22 µM] and Pol III holo inh inactive.
`Nc1cc(C(=O)O)c(O)c(S(=O)(=O)O)c1` gave Tau filament bind inactive, 15-hLO inh inactive, HBB splicing inactive and Pol III holo inh inactive.
Screening NS(=O)(=O)c1cc2c(cc1Cl)=NC(CCC(=O)O)=NS=2(=O)O returned Tau filament bind inactive[11.4 µM], 15-hLO inh inactive[11.4 µM], Ub-GFP proteasome inactive[9.17 µM], GFP derepression inactive[9.22 µM], HBB splicing inactive[9.22 µM] and Pol III holo inh inactive[11.4 µM].
c1ccc(-c2nc(NCCCN3CCOCC3)c3ccccc3n2)cc1 was read as Tau filament bind 5µM, 15-hLO inh inconclusive, Ub-GFP proteasome inactive, GFP derepression inactive, HBB splicing inactive and Pol III holo inh inactive.
`COC(=O)c1ccc(CC(=O)c2ccc(O)cc2O)o1` gave 15-hLO inh inactive.
CC(=O)Nc1nc(C)c(-c2csc(Nc3ccc(O)cc3)n2)s1 was read as Tau filament bind inconclusive, 15-hLO inh 13µM, Ub-GFP proteasome inactive, GFP derepression inactive and Pol III holo inh inactive.
Screening CCCN1C(=O)c2cc(C(=O)NC3CCCCCC3)ccc2C1O (stereo unspecified) returned Tau filament bind inactive, 15-hLO inh inactive, Ub-GFP proteasome inactive, HBB splicing inactive and Pol III holo inh inactive.
For CCCN1C(=O)c2cc(C(=O)O)ccc2C1O (stereo unspecified) the results were Tau filament bind inactive, 15-hLO inh 20µM, Ub-GFP proteasome inactive, HBB splicing inactive and Pol III holo inh inactive.
Screening O=C(Nc1ccc2c(c1)OCO2)c1cnn2c(C(F)(F)F)cc(-c3ccco3)nc12 returned Tau filament bind 0.501µM, 15-hLO inh inactive, Ub-GFP proteasome inactive, GFP derepression inactive, HBB splicing inactive and Pol III holo inh inactive.
For COc1ccc2[nH]cc(CCNc3ccnc(-c4ccc(C(=O)N(C)C)cc4)n3)c2c1 the results were Tau filament bind inactive, 15-hLO inh inactive, Ub-GFP proteasome inactive, GFP derepression inactive[9.22 µM], HBB splicing inactive and Pol III holo inh inactive.
`Cc1ccc(-c2nc3ncccn3c2Nc2ccc3c(c2)OCO3)o1` gave Tau filament bind 13µM, 15-hLO inh inactive, Ub-GFP proteasome inactive, GFP derepression inactive, HBB splicing inactive and Pol III holo inh inactive.
Screening O=S(=O)(c1ccc(F)cc1)N1CN(Cc2ccco2)c2nc3ccccc3nc21 returned Tau filament bind inactive, 15-hLO inh inactive, Ub-GFP proteasome inactive, GFP derepression inactive, HBB splicing inactive and Pol III holo inh inactive.
